# Test results reported in PubChem BioAssay (NCATS).
# Records with an inconclusive call do not appear. Where a call stands in place of a potency, no number is given. A number with no mark means an inactive call. Calls of active or inactive are those of the source. Calls follow the shape of the dose curve; as a rule, active = well fitted inhibition curve with a large enough effect; inconclusive = small, poorly fitted or top-dose-only effect; inactive = flat fitted curve, though single readings scatter.
# What was measured:
# [1] = test system: HEK293; test: Cytotoxic Profiling of Annotated Libraries Using Quantitative High-Throughput Screening (AID 1296008); details: Five cell lines viability, CellTiter-Glo ATP luminescence, 48-72 h; max response: hits give low values
# In short: (§1)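 Cytotoxicity was measured as CellTiter-Glo ATP luminescence, read after 10 min at room temperature. Compound treatment of the cells lasted 48 or 72 hr at 37 degrees Celsius in a qHTS format.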
# [2] = test system: HaCat; test: as above; details: Five cell lines viability, CellTiter-Glo ATP luminescence, 48-72 h; max response: hits give low values
# In short: as §1
# [3] = test system: NIH3T3; test: as above; details: Five cell lines viability, CellTiter-Glo ATP luminescence, 48-72 h; max response: hits give low values
# In short: as §1
# [4] = test system: MCC-13; test: qHTS assay to identify novel small-molecules to repurpose for Merkel cell carcinoma treatment (AID 1296009); details: MCC and control cell lines, CellTiter-Glo viability, 72 h; series mostly up to 46 µM
# In short: (§2)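 72 hr, 37 degree celsius; NPC 8-pt / MIPE 11-pt dose response; compound pinned in DMSO; CellTiter-Glo, 10 min RT, luminescence; normalized to no-cell and DMSO controls.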
# [5] = test system: MKL-1; test: as above; details: MCC and control cell lines, CellTiter-Glo viability, 72 h; series mostly up to 46 µM
# In short: as §2
# [6] = test system: MKL-2; test: as above; details: MCC and control cell lines, CellTiter-Glo viability, 72 h; series mostly up to 46 µM
# In short: as §2
# [7] = test system: MCC-26; test: as above; details: MCC and control cell lines, CellTiter-Glo viability, 72 h; series mostly up to 46 µM
# In short: as §2
# [8] = test system: KB-3-1; test: Cytotoxic Profiling of Annotated Libraries Using Quantitative High-Throughput Screening (AID 1296008); details: Five cell lines viability, CellTiter-Glo ATP luminescence, 48-72 h; max response: hits give low values
# In short: as §1
# [9] = test system: HEK293T; test: qHTS assay to identify novel small-molecules to repurpose for Merkel cell carcinoma treatment (AID 1296009); details: MCC and control cell lines, CellTiter-Glo viability, 72 h; at 44.8 µM (top of the series) unless noted
# In short: as §2
# [10] = test system: HACAT; test: as above; details: MCC and control cell lines, CellTiter-Glo viability, 72 h; at 44.8 µM (top of the series) unless noted
# In short: as §2
# Also: nearly all actives have a fitted effect of over 60% in size.
# Potency is read from the fitted curve at half-maximal effect.
smiles,measurement,setting,value
OCCCc1ccccc1,max response,[1],-4.71%
same,max response,[2],-3%
same,outcome,[3],inactive
same,Potency,[4],inactive
same,Potency,[5],inactive
same,Potency,[6],inactive
Cc1sccc1Br,max response,[1],-4.49%
same,max response,[2],1.43%
same,max response,[3],-2.8%
same,Potency,[4],inactive
same,Potency,[5],inactive
same,Potency,[6],inactive
CC(C(O)c1ccccc1)N(C)CCOC(c1ccccc1)c1ccccc1 (centres undefined),Potency,[1],13 µM (active)
same,max response,[2],2.35%
same,Potency,[4],inactive
same,Potency,[7],inactive
C[C@H](CN1CCCC1)C(=O)c1ccc(C(F)(F)F)cc1,max response,[1],-20.1%
same,max response,[8],4.58%
same,max response,[3],-14.5%
same,Potency,[4],inactive
same,Potency,[7],inactive
same,Potency,[5],inactive
CSCC[C@H](NC(=O)[C@H](Cc1c[nH]c2ccccc12)NC(=O)CCNC(=O)OC(C)(C)C)C(=O)N[C@@H](CC(=O)O)C(=O)N[C@@H](Cc1ccccc1)C(N)=O,max response,[1],0.664%
same,max response,[2],-2.67%
same,outcome,[3],inactive
same,Potency,[4],inactive
same,Potency,[5],inactive
same,Potency,[6],inactive
N#Cc1cc(NC(=O)C(=O)O)c(Cl)c(NC(=O)C(=O)O)c1,max response,[1],-3.47%
same,max response,[2],-3.53%
same,max response,[3],-0.466%
same,Potency,[4],inactive
same,Potency,[5],inactive
same,Potency,[6],inactive
C#Cc1ccc(-c2ccccc2F)cc1,max response,[1],-8.83%
same,max response,[2],3.65%
same,outcome,[3],inactive
same,Potency,[4],inactive
same,Potency,[7],inactive
same,Potency,[5],inactive
same,Potency,[6],inactive
CC[C@@H]([C@H](C)O)n1ncn(-c2ccc(N3CCN(c4ccc(OC[C@@H]5CO[C@@](Cn6cncn6)(c6ccc(F)cc6F)C5)cc4)CC3)cc2)c1=O,Potency,[1],7.5 µM (active)
same,max response,[2],-3.01%
same,Potency,[4],inactive
same,Potency,[7],inactive
same,Potency,[5],inactive
same,Potency,[6],inactive
Cc1ccc2c(Cl)cc(Cl)c(O)c2n1,max response,[1],-23.5%
same,max response,[2],-10%
same,max response,[3],2.93%
same,Potency,[4],inactive
same,Potency,[5],inactive
same,Potency,[6],inactive
CC(=O)O[C@H]1CC[C@@]2(C)C(=CC[C@@H]3[C@@H]2CC[C@]2(C)C(C(C)=O)=CC[C@@H]32)C1,max response,[1],-0.38%
same,max response,[2],-12.2%
same,max response,[3],-1.15%
same,Potency,[4],inactive
same,Potency,[5],inactive
same,Potency,[6],inactive
CCN1CCCC1CN (centres undefined),outcome,[1],inactive
same,max response,[3],-1.87%
same,outcome,[9],inactive
same,Potency,[4],inactive
same,Potency,[7],inactive
same,Potency,[5],inactive
same,Potency,[6],inactive
CC(C)(C)c1ccc(O)c(O)c1,Potency,[1],12.2 µM (active)
same,max response,[8],-6.07%
same,Potency,[5],6.86 µM (active)
same,Potency,[6],6.11 µM (active)
CCOC(=O)c1ccc(O)c(O)c1,outcome,[1],inactive
same,max response,[2],-0.432%
same,outcome,[9],inactive
same,Potency,[7],inactive
same,Potency,[5],5.96 µM (active)
CCNC(=O)NCCCOc1cccc(CN2CCCCC2)c1,max response,[1],-59.3%
same,max response,[8],-12.8%
same,outcome,[3],inactive
same,Potency,[4],inactive
same,Potency,[7],inactive
same,Potency,[5],inactive
same,Potency,[6],inactive
CC(=O)c1cc2ccccc2s1,max response,[1],-8.14%
same,max response,[2],-0.924%
same,max response,[3],1.18%
same,Potency,[4],inactive
same,Potency,[5],inactive
same,Potency,[6],inactive
COc1cc(S(N)(=O)=O)cc(C(=O)O)c1OC,max response,[1],-2.74%
same,max response,[2],2%
same,outcome,[3],inactive
same,Potency,[4],inactive
same,Potency,[5],inactive
same,Potency,[6],inactive
CC[C@@]1(O)C(=O)OCc2c1cc1n(c2=O)Cc2c-1nc1ccccc1c2/C=N/OC(C)(C)C,Potency,[1],0.0211 µM (active)
same,Potency,[2],0.0422 µM (active)
same,Potency,[3],0.266 µM (active)
same,Potency,[4],0.0841 µM (active)
same,Potency,[7],0.0944 µM (active)
same,Potency,[6],0.0376 µM (active)
CCCCCCCCCCCCCCCCCCNC(=O)OC1CCN(C(=O)OC[C@H](COC(=O)N(Cc2cccc[n+]2CC)C(=O)c2ccccc2OC)OC)CC1,Potency,[1],7.5 µM (active)
same,Potency,[8],6.51 µM (active)
same,Potency,[5],11.9 µM (active)
same,Potency,[6],2.66 µM (active)
CN1[C@@H]2CC[C@H]1CC(NC(=O)n1c(=O)[nH]c3ccccc31)C2 (some centres undefined),max response,[1],-4.57%
same,max response,[8],-6.43%
same,max response,[3],1.08%
same,Potency,[4],inactive
same,Potency,[7],inactive
same,Potency,[5],inactive
same,Potency,[6],inactive
CCC(=O)O[C@]1(C(=O)COC)[C@@H](C)C[C@H]2[C@@H]3CCC4=CC(=O)C=C[C@]4(C)C3(F)[C@@H](O)C[C@@]21C (some centres undefined),max response,[1],-13.2%
same,outcome,[2],inactive
same,outcome,[10],inactive
same,Potency,[4],inactive
same,Potency,[7],inactive
same,Potency,[5],inactive
same,Potency,[6],inactive
CCC1=C[C@@H]2CN(C1)Cc1c([nH]c3ccccc13)[C@@](C(=O)OC)(c1cc3c(cc1OC)N(C)[C@H]1[C@@](O)(C(=O)OC)[C@H](OC(C)=O)[C@]4(CC)C=CCN5CC[C@]31[C@@H]54)C2,Potency,[1],0.0084 µM (active)
same,outcome,[2],inactive
same,outcome,[10],inactive
same,Potency,[6],0.0188 µM (active)
NS(=O)(=O)c1cc2c(cc1Cl)CN(C1CCCCC1)C2=O,outcome,[1],inactive
same,max response,[3],4.87%
same,outcome,[9],inactive
same,Potency,[4],inactive
same,Potency,[7],inactive
same,Potency,[5],inactive
same,Potency,[6],inactive
OC1(c2ccc(Cl)c(C(F)(F)F)c2)CCN(CCCC(c2ccc(F)cc2)c2ccc(F)cc2)CC1,Potency,[1],8.41 µM (active)
same,Potency,[8],23.1 µM (active)
same,Potency,[4],18.8 µM (active)
same,Potency,[5],7.5 µM (active)
same,Potency,[6],5.31 µM (active)
